# According to article PMC7862700, “An all-to-all approach to the identification of sequence-specific readers for epigenetic DNA modifications on cytosine”:
# Assays:
# Test in all cases: DAPPL (digital affinity profiling via proximity ligation, sequencing); 10 mM Tris-HCl pH 7.5, 50 mM NaCl, 1 mM DTT, 4% glycerol, room temperature, 30 min; GST-TFs on glutathione beads, 16-mer random dsDNA library, 0.1% formaldehyde crosslink after washing; high values mean tight binding
# FEV = target: T1, FEV (Homo sapiens, UniProt Q99581 1-238); details: protein: recombinant; tags: N-terminal GST; dsDNA, one strand shown
# T1 sequence: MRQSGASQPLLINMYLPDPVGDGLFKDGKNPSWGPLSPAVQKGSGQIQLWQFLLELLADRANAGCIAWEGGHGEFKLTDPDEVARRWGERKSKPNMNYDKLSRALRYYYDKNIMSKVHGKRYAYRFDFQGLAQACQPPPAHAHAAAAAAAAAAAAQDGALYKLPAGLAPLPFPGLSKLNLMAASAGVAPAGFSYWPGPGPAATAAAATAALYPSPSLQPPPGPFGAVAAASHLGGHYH
# Method in brief: (§1)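 Binding signal is each hexamer's read frequency for a factor divided by its frequency in the tag-only sample. The factors were GST-fused human transcription factors from yeast, captured on glutathione beads, DNA-barcoded and pooled with that sample. Pools were incubated with 200 nmole of a random double-stranded 16-mer DNA library in Tris/NaCl/DTT/glycerol buffer at room temperature for 30 min, then washed, crosslinked with 0.1% formaldehyde, proximity-ligated with BsaI/T4 ligase (1 h, 37 °C), PCR-amplified and sequenced on an Illumina NextSeq500.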
# ETV5 = ETV5 (Homo sapiens, UniProt P41161 1-510); details: protein: recombinant; tags: N-terminal GST; dsDNA, one strand shown
# Method in brief: as §1
# HSF1 = HSF1 (Homo sapiens, UniProt Q00613 1-529); details: protein: recombinant; tags: N-terminal GST; chain copies: 3; dsDNA, one strand shown
# Method in brief: as §1
# SPIC = target: T2, SPIC (Homo sapiens, UniProt Q8N5J4 1-248); details: protein: recombinant; tags: N-terminal GST; dsDNA, one strand shown
# T2 sequence: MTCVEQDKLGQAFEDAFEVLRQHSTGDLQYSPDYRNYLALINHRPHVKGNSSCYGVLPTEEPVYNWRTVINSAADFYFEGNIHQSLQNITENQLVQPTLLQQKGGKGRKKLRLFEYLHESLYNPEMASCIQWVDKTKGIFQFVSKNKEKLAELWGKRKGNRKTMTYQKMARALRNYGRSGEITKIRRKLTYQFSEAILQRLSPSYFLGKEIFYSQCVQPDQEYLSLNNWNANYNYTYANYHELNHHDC
# Method in brief: as §1
# ELF4 = ELF4 (Homo sapiens, UniProt Q99607 1-663); details: protein: recombinant; tags: N-terminal GST; dsDNA, one strand shown
# Method in brief: as §1
# ELK4 = target: T3, ELK4 (Homo sapiens, UniProt P28324-2 1-405); details: protein: recombinant; tags: N-terminal GST; dsDNA, one strand shown
# T3 sequence: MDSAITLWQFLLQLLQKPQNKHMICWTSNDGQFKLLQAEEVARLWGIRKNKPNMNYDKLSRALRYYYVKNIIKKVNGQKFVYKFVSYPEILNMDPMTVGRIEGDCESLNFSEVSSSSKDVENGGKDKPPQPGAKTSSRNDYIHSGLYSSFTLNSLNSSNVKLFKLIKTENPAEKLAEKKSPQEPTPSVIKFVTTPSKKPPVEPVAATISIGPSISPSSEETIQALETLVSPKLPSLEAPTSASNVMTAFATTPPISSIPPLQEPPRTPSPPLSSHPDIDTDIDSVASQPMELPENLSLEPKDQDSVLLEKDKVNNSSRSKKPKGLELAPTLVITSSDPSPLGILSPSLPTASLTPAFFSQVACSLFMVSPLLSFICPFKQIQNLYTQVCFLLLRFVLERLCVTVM
# Method in brief: as §1
# ETV2 = target: T4, ETV2 (Homo sapiens, UniProt O00321 1-342); details: protein: recombinant; tags: N-terminal GST; dsDNA, one strand shown
# T4 sequence: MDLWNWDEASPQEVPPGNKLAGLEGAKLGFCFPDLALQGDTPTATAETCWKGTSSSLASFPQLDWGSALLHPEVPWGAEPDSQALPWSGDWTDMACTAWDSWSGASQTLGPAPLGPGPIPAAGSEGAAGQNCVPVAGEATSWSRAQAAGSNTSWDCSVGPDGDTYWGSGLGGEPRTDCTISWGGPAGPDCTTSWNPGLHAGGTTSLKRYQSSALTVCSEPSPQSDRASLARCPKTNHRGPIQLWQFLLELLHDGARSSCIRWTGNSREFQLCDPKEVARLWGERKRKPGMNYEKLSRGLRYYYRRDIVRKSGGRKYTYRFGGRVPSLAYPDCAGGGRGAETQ
# Method in brief: as §1
# ELF3 = target: T5, ELF3 (Homo sapiens, UniProt P78545 1-371); details: protein: recombinant; tags: N-terminal GST; dsDNA, one strand shown
# T5 sequence: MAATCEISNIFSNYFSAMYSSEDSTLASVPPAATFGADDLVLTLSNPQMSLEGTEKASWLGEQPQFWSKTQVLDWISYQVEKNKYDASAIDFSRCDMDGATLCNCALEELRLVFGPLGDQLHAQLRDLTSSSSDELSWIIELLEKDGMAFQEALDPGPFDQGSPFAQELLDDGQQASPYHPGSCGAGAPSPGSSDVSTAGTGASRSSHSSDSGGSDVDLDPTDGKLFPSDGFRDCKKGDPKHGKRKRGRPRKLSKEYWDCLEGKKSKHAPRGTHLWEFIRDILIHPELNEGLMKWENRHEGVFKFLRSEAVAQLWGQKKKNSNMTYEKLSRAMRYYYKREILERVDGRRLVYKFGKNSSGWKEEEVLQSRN
# Method in brief: as §1
# CRX = CRX (Homo sapiens, UniProt O43186 1-299); details: protein: recombinant; tags: N-terminal GST; dsDNA, one strand shown
# Method in brief: as §1
# ETV1 = ETV1 (Homo sapiens, UniProt P50549 1-477); details: protein: recombinant; tags: N-terminal GST; dsDNA, one strand shown
# Method in brief: as §1
# ERF = target: T6, ERF (Homo sapiens, UniProt P50548 1-548); details: protein: recombinant; tags: N-terminal GST; dsDNA, one strand shown
# T6 sequence: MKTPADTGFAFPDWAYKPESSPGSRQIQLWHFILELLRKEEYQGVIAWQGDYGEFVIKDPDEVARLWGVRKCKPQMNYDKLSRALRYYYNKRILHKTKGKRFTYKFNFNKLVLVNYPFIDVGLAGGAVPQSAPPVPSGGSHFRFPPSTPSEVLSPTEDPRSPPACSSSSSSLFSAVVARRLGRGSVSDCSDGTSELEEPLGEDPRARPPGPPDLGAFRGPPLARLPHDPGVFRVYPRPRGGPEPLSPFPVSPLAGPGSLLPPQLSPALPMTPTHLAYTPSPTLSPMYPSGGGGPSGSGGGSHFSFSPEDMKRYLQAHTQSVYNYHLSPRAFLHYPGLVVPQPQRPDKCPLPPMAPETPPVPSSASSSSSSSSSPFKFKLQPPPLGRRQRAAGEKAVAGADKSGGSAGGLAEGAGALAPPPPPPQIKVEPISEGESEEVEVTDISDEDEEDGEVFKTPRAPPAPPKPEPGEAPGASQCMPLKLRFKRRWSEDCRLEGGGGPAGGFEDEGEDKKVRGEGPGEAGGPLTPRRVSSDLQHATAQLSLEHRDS
# Method in brief: as §1
# ETV3L = target: T7, ETV3L (Homo sapiens, UniProt Q6ZN32 1-361); details: protein: recombinant; tags: N-terminal GST; dsDNA, one strand shown
# T7 sequence: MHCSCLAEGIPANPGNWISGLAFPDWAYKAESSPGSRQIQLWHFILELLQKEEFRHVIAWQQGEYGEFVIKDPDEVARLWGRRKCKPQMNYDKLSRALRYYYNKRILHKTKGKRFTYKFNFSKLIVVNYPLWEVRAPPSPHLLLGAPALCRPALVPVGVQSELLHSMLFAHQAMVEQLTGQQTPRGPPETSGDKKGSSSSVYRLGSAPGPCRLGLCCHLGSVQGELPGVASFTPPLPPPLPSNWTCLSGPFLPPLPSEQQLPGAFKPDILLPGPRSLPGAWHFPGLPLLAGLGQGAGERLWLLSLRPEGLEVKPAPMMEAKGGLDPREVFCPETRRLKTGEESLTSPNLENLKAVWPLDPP
# Method in brief: as §1
# ETS2 = target: T8, ETS2 (Homo sapiens, UniProt P15036 1-469); details: protein: recombinant; tags: N-terminal GST; dsDNA, one strand shown
# T8 sequence: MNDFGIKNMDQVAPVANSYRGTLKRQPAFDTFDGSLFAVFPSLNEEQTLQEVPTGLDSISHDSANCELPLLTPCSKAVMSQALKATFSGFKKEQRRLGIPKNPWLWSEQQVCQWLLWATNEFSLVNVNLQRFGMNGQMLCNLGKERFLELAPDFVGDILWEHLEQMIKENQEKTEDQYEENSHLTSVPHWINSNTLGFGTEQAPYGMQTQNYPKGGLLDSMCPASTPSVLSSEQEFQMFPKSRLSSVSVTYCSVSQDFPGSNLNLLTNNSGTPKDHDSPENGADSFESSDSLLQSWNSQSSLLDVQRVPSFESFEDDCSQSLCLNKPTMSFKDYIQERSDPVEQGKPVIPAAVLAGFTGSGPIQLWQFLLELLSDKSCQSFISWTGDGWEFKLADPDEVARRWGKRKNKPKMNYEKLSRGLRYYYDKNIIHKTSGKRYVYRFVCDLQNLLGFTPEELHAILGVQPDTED
# Method in brief: as §1
# SPDEF = target: T9, SPDEF (Homo sapiens, UniProt O95238 1-335); details: protein: recombinant; tags: N-terminal GST; dsDNA, one strand shown
# T9 sequence: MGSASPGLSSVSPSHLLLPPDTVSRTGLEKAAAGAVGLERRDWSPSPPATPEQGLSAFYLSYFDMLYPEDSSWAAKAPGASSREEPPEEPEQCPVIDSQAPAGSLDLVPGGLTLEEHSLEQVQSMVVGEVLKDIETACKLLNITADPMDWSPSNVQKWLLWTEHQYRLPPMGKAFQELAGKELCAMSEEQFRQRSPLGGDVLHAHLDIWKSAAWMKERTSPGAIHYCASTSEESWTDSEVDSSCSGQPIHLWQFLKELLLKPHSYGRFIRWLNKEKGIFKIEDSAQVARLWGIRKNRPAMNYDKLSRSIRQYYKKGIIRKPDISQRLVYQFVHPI
# Method in brief: as §1
# ETV7 = target: T10, ETV7 (Homo sapiens, UniProt Q9Y603 1-341); details: protein: recombinant; tags: N-terminal GST; dsDNA, one strand shown
# T10 sequence: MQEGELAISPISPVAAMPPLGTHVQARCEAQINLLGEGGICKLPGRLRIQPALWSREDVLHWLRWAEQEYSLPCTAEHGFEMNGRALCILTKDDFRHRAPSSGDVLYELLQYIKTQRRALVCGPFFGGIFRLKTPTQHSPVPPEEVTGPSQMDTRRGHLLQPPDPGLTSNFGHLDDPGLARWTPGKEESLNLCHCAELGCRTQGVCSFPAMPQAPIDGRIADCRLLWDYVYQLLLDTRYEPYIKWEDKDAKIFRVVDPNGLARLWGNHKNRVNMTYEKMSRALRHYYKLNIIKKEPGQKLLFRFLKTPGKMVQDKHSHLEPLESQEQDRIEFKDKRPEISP
# Method in brief: as §1
# ELF5 = target: T11, ELF5 (Homo sapiens, UniProt Q9UKW6-2 1-255); details: protein: recombinant; tags: N-terminal GST; dsDNA, one strand shown
# T11 sequence: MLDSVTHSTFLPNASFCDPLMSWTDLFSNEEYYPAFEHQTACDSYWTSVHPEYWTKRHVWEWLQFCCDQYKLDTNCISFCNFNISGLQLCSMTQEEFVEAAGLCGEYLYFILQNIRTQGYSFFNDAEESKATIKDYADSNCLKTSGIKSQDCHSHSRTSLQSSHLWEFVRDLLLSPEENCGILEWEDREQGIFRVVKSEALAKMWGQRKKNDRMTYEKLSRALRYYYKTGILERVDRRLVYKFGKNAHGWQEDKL
# Method in brief: as §1
# ETV3 = target: T12, ETV3 (Homo sapiens, UniProt P41162-2 1-143); details: protein: recombinant; tags: N-terminal GST; dsDNA, one strand shown
# T12 sequence: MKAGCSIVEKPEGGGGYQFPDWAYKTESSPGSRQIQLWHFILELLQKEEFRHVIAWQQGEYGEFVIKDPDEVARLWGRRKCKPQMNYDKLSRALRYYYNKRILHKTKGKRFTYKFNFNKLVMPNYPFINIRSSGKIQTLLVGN
# Method in brief: as §1
# ETV6 = ETV6 (Homo sapiens, UniProt P41212 1-452); details: protein: recombinant; tags: N-terminal GST; dsDNA, one strand shown
# Method in brief: as §1
# Chain of ELF4 (Q99607 whole entry): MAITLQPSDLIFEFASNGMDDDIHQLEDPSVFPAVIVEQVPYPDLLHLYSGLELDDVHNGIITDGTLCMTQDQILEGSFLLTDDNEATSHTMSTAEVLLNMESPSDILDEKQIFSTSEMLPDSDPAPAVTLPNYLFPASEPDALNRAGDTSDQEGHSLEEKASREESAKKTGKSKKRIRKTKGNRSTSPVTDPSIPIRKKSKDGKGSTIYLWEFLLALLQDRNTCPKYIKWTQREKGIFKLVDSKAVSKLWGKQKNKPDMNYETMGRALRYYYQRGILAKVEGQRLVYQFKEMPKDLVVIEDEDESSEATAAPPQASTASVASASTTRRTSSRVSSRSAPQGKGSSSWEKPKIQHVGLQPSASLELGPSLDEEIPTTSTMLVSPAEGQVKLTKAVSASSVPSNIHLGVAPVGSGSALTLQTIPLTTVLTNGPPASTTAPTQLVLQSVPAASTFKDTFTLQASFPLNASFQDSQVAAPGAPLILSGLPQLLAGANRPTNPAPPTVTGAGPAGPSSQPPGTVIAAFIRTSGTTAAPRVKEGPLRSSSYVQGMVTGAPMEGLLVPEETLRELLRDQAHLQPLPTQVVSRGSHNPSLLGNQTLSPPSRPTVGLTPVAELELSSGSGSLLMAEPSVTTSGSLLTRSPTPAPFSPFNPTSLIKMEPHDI
# Chain of HSF1 (Q00613 whole entry): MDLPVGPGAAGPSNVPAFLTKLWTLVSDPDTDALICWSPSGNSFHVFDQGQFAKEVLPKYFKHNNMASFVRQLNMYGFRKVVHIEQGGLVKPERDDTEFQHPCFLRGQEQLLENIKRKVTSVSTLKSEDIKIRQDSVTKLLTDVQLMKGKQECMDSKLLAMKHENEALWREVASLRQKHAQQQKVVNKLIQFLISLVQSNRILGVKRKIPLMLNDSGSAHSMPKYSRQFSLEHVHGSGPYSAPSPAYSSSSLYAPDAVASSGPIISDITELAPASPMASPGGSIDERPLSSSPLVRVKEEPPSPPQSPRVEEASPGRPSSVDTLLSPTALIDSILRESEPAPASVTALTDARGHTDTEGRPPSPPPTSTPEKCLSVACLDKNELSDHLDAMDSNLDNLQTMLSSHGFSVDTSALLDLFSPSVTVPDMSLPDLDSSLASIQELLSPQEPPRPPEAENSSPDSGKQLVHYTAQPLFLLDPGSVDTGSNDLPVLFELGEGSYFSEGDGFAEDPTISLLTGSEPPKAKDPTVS
# Chain of ETV6 (P41212 whole entry): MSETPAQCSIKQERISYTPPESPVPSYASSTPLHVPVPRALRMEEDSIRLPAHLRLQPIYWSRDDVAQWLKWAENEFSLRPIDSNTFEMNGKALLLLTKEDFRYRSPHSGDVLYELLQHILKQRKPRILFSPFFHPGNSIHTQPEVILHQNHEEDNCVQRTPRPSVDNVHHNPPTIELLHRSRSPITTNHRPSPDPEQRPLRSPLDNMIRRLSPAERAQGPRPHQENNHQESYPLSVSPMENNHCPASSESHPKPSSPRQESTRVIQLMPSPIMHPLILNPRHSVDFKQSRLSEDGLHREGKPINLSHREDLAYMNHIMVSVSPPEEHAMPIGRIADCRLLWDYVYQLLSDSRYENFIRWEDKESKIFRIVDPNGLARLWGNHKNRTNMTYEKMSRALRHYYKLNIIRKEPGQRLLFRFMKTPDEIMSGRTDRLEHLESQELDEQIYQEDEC
# Chain of ETV1 (P50549 whole entry): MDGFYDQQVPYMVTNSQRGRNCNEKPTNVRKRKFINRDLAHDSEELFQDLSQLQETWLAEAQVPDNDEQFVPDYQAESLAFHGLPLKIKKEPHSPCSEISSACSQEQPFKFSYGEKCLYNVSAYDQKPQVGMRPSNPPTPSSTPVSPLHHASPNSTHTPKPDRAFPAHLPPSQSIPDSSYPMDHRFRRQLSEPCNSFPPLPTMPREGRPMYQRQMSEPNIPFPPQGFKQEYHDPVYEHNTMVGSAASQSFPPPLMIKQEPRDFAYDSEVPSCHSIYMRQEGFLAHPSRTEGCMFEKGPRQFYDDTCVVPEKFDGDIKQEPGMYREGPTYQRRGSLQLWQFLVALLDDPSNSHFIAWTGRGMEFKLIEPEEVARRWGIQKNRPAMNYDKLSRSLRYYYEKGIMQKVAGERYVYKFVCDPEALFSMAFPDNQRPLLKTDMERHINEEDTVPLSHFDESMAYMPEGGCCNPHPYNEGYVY
# Chain of ETV5 (P41161 whole entry): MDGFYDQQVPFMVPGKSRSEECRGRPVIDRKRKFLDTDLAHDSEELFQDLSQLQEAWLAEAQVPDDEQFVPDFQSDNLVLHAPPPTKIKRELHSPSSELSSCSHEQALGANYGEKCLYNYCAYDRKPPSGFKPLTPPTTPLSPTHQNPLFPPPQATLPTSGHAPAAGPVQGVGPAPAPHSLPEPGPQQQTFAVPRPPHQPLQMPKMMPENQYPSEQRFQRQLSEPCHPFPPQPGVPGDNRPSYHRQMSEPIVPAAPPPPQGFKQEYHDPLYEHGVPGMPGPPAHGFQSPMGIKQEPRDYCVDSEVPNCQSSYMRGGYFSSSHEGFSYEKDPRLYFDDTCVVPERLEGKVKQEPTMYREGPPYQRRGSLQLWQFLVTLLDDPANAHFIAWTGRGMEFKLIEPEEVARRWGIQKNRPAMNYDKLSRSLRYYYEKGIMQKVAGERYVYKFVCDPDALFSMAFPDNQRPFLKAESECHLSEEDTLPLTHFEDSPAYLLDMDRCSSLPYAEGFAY
# Chain of CRX (O43186 whole entry): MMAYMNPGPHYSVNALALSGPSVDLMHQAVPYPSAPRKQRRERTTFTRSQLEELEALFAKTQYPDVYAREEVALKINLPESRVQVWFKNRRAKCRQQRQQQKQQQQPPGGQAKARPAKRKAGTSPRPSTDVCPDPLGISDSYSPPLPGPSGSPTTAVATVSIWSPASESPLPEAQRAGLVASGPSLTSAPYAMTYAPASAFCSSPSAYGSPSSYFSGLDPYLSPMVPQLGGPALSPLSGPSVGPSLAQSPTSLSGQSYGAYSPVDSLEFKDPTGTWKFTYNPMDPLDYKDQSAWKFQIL
sequence,measurement,setting,value
TTACAA,binding signal,FEV,"1.12 fold enrichment (6-mer frequency, TF over GST control)"
same,binding signal,ETV5,"1.1 fold enrichment (6-mer frequency, TF over GST control)"
same,binding signal,HSF1,"1.31 fold enrichment (6-mer frequency, TF over GST control)"
same,binding signal,SPIC,"1.12 fold enrichment (6-mer frequency, TF over GST control)"
same,binding signal,ELF4,"1.12 fold enrichment (6-mer frequency, TF over GST control)"
same,binding signal,ELK4,"1.24 fold enrichment (6-mer frequency, TF over GST control)"
same,binding signal,ETV2,"1.09 fold enrichment (6-mer frequency, TF over GST control)"
same,binding signal,ELF3,"1.22 fold enrichment (6-mer frequency, TF over GST control)"
same,binding signal,CRX,"1.77 fold enrichment (6-mer frequency, TF over GST control)"
same,binding signal,ETV1,"1.18 fold enrichment (6-mer frequency, TF over GST control)"
same,binding signal,ERF,"1.23 fold enrichment (6-mer frequency, TF over GST control)"
same,binding signal,ETV3L,"1.1 fold enrichment (6-mer frequency, TF over GST control)"
same,binding signal,ETS2,"1.16 fold enrichment (6-mer frequency, TF over GST control)"
same,binding signal,SPDEF,"1.22 fold enrichment (6-mer frequency, TF over GST control)"
same,binding signal,ETV7,"1.11 fold enrichment (6-mer frequency, TF over GST control)"
same,binding signal,ELF5,"1.17 fold enrichment (6-mer frequency, TF over GST control)"
same,binding signal,ETV3,"1.08 fold enrichment (6-mer frequency, TF over GST control)"
same,binding signal,ETV6,"1.09 fold enrichment (6-mer frequency, TF over GST control)"
